The results in this text go back to PubChem BioAssay (Tox21).

Several values for one entry are separate records, joined by “and”; a condition that tells them apart may be missing. Identical values can stand only once. Inconclusive results are not listed. Some structures have more than one record in an assay (separate samples or runs), and their calls can disagree. Activity calls are given as the source filed them. Unless noted, the call rests on the fitted dose curve; in most records, active means well fitted curve in the direction sought with a large enough effect in the repeat runs; inconclusive means weak or mixed curves; inactive means no such curve, though single readings can be large; an effect the other way counts as inactive or inconclusive.

Experiment [1] in a line: qHTS assay to identify small molecule antagonists of the estrogen receptor alpha (ER-alpha) signaling pathway using the BG1 cell line in the presence of 0.1 nM 17-beta-estradiol - cell viability counter screen (AID 1259241). Further: nearly all actives have a fitted effect of over 40% in size. Further: potency means the concentration at half of the fitted maximal effect. The method, boiled down:
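VM7Luc4E2 cells (endogenous full-length ER-alpha, 4xERE-luciferase), cultured 5 days in charcoal-stripped serum, exposed to compounds with 0.1 nM 17beta-estradiol (final) for 22 hr at 37C. Viability read in same wells as live-cell protease fluorescence after 30 min.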
(Quantitative high-throughput screening tests each substance at several concentrations.)

Experiment [2] can be described thus: qHTS assay to identify small molecule antagonists of the androgen receptor (AR) signaling pathway using the MDA cell line in the presence of 0.5 nM R1881 - cell viability counter screen (AID 1259242). Further: nearly all actives have a fitted effect of over 45% in size. The method, boiled down:
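Viability of MDA-kb2 cells was multiplexed with the luciferase AR readout; after 16 hr with compounds and R1881 at 0.5 nM final, CellTiter-Fluor fluorescence was recorded.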

In experiment [3] the target is Estrogen receptor (Homo sapiens) (UniProt P03372). Nature of the experiment: qHTS assay to identify small molecule antagonists of the estrogen receptor alpha (ER-alpha) signaling pathway using the BG1 cell line in the presence of 0.1 nM 17-beta-estradiol (AID 1259244). Further: nearly all actives have a fitted effect of over 50% in size. Further: potency means the concentration at half of the fitted maximal effect. The method, boiled down: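 Estradiol at 0.1 nM (final) stimulates the endogenous ER-alpha of VM7Luc4E2 cells carrying an ERE-driven luciferase; compounds are co-incubated 22 h at 37C and luciferase output quantified by luminescence.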

Experiment [4] is described as follows: qHTS assay to identify small molecule HDAC inhibitors (AID 1259364).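 Further: wild-type HCT-116 cells with endogenous class I/II HDAC activity; top concentration of the series differs between compounds; nearly all actives have a fitted effect of over 45% in size.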 The method, boiled down:
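Read-out: luminescence of HDAC-Glo I/II reagent, 30 min RT, reflecting class I/II deacetylase activity in whole HCT-116 cells pre-exposed 2 h to DMSO-dissolved compounds.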

Experiment [5] in a line: qHTS assay to identify small molecule HDAC inhibitors - cell viability counter screen (AID 1259365). Further: series mostly up to about 92 µM; nearly all actives have a fitted effect of over 50% in size. The method, boiled down:
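Wild-type HCT-116 cells, 1,500/well, cultured overnight, then compound-treated 2 h at 37 C. Viability measured as ATP luminescence with CellTiter-Glo after 30 min at room temperature.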

The nature of experiment [6]: qHTS assay to identify small molecule agonists of the sonic hedgehog signaling (Shh) pathway (AID 1259368; calls by dose curve; further: nearly all actives have a fitted effect of over 15% in size; further: potency means the concentration at half of the fitted maximal effect). The method, boiled down:
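A Gli1 transcriptional response element controlled firefly luciferase in 3T3Gli1-Luc cells. Compounds and a positive control were added 4 hr after plating, and cells were incubated a further 24 hr at 37 C before luminescence detection.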

In experiment [7] the target is Estrogen receptor beta (Homo sapiens) (UniProt Q92731). Description: qHTS assay to identify small molecule agonists of the estrogen receptor beta (ER-beta) signaling pathway (AID 1259377; active means well fitted activation curve with a large enough effect in the signal ratio in the repeat runs, not every such curve was filed as active; the % refers to the signal ratio; further: potency means the concentration at half of the fitted maximal effect). The method, boiled down: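 ER-beta-UAS-bla HEK293T cells in medium with 2% charcoal-stripped FBS were exposed to compounds for 16 h at 37C. Beta-lactamase reporter activity was read as fluorescence after 2 h with LiveBLAzer B/G FRET substrate at room temperature.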

The nature of experiment [8]: qHTS assay to identify small molecule agonists of the androgen receptor (AR) signaling pathway in the presence of an antagonist - cell viability counter screen (AID 1259379). Further: nearly all actives have a fitted effect of over 25% in size. Further: potency means the concentration at half of the fitted maximal effect. The method, boiled down: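 Seed MDA-kb2 at 3,000 cells/well; incubate 5 hr, 37C, 0% CO2. Add nilutamide to 3.0uM final, then pin compounds at 15 concentrations. Incubate 16 hr. Add CellTiter-Fluor at 15 hr, read fluorescence after 1 hr.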

Experiment [9] is described as follows: qHTS assay to identify small molecule agonists of the estrogen receptor beta (ER-beta) signaling pathway - cell viability counter screen (AID 1259380). Further: nearly all actives have a fitted effect of over 30% in size. Further: potency means the concentration at half of the fitted maximal effect. The method, boiled down: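 CellTiter-Glo read, 30 min RT, same wells as bla assay; cells ER-beta-UAS-bla HEK293T; 16 hr compound, 37C; medium 2% charcoal-stripped FBS.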
Experiment [10] in a line: qHTS assay to identify small molecule antagonists of the estrogen receptor beta (ER-beta) signaling pathway - cell viability counter screen (AID 1259382). Further: nearly all actives have a fitted effect of over 55% in size. Further: potency means the concentration at half of the fitted maximal effect. The method, boiled down:
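In this multiplexed counter screen, cells were seeded at 2,000 per well in medium with 2% charcoal-stripped FBS and incubated 6 hr before compound and 1nM final E2 were added. Sixteen hours later, ATP-based luminescence reported viability.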

Experiment [11] deals with Estrogen receptor (Homo sapiens) (UniProt P03372). Nature of the experiment: qHTS assay to identify small molecule agonists of the estrogen receptor alpha (ER-alpha) signaling pathway in the presence of an antagonist (AID 1259383; calls by dose curve; further: top concentration of the series differs between compounds; nearly all actives have a fitted effect of over 15% in size). The method, boiled down: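 Stably transfected VM7Luc4E2 reporter cells, kept 5 days in charcoal-stripped serum, received ICI-182,780 at 10.0nM final before compound addition. Following 22hr incubation at 37C and 5% CO2, luciferase signal was read by luminescence.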

Experiment [12] is described as follows: qHTS assay to identify small molecule agonists or antagonists of the thyroid stimulating hormone receptor (TSHR) signaling pathway - wild type cell line counter screen (AID 1259384; calls by dose curve). The method, boiled down: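 Wild-type HEK293 cells were plated 18 h at 37 C/5% CO2, pin-dosed with compound plus Ro20-1724 medium, held 30 min at room temperature, then given cAMP-d2 and anti-cAMP-cryptate; fluorescence was read after 1 h. Fifteen concentrations, triplicate.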

Experiment [13] concerns the target Thyrotropin receptor (Homo sapiens) (UniProt P16473). Nature of the experiment: qHTS assay to identify small molecule antagonists of the thyroid stimulating hormone receptor (TSHR) signaling pathway (AID 1259385; calls by dose curve; further: nearly all actives have a fitted effect of over 20% in size; further: potency means the concentration at half of the fitted maximal effect). The method, boiled down:
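TSHR-HEK293 cells were plated and held 18 h at 37C/5% CO2, then given compound plus Ro20-1724 and stimulated with TSH at 1.5 ng/mL final. After 30 min at room temperature, cAMP was detected with cAMP-d2/anti-cAMP-cryptate (1 h) by fluorescence.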

Experiment [14] can be described thus: qHTS assay to identify small molecule agonists of the sonic hedgehog signaling (Shh) pathway - cell viability counter screen (AID 1259366). Further: nearly all actives have a fitted effect of over 50% in size. Further: potency means the concentration at half of the fitted maximal effect. The method, boiled down:
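NIH/3T3-derived Gli1-Luc reporter cells, 2,000 per well, received compound after 4 h and were treated about 23 h at 37C. Viability measured in the same wells by CellTiter-Fluor fluorescence after 1 h.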

Experiment [15] can be described thus: qHTS assay to identify small molecule antagonists of the sonic hedgehog signaling (Shh) pathway - cell viability counter screen (AID 1259367). Further: nearly all actives have a fitted effect of over 55% in size. Further: potency means the concentration at half of the fitted maximal effect. The method, boiled down: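 After a 4 hr settling period, 3T3 Gli1-Luc cells were treated with DMSO-dissolved chemicals and conditioned medium, kept 24 hr at 37C in 5% CO2, and assayed for viability by CellTiter-Fluor fluorescence following 1 hr reagent incubation.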

Experiment [16] addresses Estrogen receptor beta (Homo sapiens) (UniProt Q92731). Description: qHTS assay to identify small molecule antagonists of the estrogen receptor beta (ER-beta) signaling pathway (AID 1259378; active means well fitted inhibition curve with a large enough effect in the signal ratio in the repeat runs, not every such curve was filed as active; the % refers to the signal ratio; further: potency means the concentration at half of the fitted maximal effect). The method, boiled down:
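ER-beta-UAS-bla HEK293T (GripTite) cells in 2% charcoal-stripped FBS medium were preincubated 6 hr at 37C, dosed with compound, then stimulated with 1 nM E2 (final) for 16 hr; beta-lactamase reporter read by B/G FRET fluorescence after 2 hr substrate loading.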

Experiment [17] in a line: qHTS assay to identify small molecule phospholipidosis (PLD) inducers (AID 1259344; active means well fitted curve in the direction sought with a large enough effect; an effect the other way counts as inactive or inconclusive). The method, boiled down:
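HepG2 cells grown on collagen I take up LipidTOX Red while exposed to compound for 24 h; after fixation they are imaged at 20x and pit metrics are extracted.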

The nature of experiment [18]: qHTS assay to identify small molecule antagonists of the sonic hedgehog signaling (Shh) pathway (AID 1259369; calls by dose curve; further: nearly all actives have a fitted effect of over 45% in size). The method, boiled down:
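For antagonist detection, the reporter line received test compounds together with conditioned medium, incubated 24hr at 37 C, 5% CO2, then luminescence was recorded following 30min room-temperature luciferase reagent incubation.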

Experiment [19] deals with Androgen receptor (Homo sapiens) (UniProt P10275). Nature of the experiment: qHTS assay to identify small molecule agonists of the androgen receptor (AR) signaling pathway in the presence of an antagonist (AID 1259381; calls by dose curve; further: nearly all actives have a fitted effect of over 15% in size). The method, boiled down:
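Test compounds at 15 concentrations were incubated for 16hr with MDA-kb2 reporter cells in presence of 3.0uM nilutamide (final). Signal: ONE-Glo luciferase luminescence.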

Sequence of Estrogen receptor (Homo sapiens) (P03372 whole entry, looked up): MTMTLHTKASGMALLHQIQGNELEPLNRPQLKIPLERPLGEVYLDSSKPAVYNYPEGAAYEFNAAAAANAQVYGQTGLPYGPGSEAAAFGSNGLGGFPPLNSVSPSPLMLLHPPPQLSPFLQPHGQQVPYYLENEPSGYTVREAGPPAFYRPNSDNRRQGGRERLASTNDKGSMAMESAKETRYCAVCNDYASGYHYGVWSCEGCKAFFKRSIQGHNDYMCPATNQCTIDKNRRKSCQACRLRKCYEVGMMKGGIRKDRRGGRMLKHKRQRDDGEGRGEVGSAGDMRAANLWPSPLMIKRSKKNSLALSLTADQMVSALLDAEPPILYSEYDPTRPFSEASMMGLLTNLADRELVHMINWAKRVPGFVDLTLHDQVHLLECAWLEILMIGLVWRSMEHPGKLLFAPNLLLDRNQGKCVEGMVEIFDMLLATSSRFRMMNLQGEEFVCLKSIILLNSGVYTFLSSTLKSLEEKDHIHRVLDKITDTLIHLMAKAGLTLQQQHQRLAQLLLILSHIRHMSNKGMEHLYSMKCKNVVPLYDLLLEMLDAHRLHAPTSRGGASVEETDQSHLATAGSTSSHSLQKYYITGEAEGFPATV
Sequence of Thyrotropin receptor (Homo sapiens) (P16473 whole entry, looked up): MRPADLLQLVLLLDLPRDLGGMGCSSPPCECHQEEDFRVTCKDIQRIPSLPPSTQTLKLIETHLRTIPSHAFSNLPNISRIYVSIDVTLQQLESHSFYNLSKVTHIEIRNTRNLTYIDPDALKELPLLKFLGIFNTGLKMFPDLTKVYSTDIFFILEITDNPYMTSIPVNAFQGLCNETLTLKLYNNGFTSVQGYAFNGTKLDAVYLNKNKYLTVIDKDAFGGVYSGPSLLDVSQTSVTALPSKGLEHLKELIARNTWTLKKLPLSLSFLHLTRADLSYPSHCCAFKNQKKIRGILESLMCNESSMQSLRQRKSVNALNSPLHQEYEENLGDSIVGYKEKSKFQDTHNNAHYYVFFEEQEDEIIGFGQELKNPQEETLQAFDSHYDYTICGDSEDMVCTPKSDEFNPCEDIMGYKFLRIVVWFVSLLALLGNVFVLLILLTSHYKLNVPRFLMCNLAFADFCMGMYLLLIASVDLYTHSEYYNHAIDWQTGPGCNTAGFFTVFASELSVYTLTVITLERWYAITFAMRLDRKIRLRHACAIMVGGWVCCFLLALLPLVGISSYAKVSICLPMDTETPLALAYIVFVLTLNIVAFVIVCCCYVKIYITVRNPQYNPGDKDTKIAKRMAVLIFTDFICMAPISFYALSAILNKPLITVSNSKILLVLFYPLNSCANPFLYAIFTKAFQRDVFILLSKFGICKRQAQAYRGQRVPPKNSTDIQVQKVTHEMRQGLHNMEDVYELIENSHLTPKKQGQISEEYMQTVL
Sequence of Estrogen receptor beta (Homo sapiens) (Q92731 whole entry, looked up): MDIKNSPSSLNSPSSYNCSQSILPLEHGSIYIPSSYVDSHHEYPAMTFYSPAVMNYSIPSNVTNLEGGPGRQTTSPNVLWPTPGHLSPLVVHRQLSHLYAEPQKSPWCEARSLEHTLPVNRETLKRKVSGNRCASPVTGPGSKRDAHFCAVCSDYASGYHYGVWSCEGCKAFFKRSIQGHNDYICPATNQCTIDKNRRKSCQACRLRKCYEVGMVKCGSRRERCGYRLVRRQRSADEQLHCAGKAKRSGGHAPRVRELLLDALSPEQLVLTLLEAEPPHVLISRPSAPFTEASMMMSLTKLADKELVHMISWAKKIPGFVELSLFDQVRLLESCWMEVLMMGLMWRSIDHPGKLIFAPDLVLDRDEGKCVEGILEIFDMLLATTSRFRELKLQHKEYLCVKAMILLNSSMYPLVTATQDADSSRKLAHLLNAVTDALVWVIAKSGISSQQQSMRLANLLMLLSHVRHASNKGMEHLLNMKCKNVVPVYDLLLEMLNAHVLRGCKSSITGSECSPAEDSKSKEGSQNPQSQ
Sequence of Androgen receptor (Homo sapiens) (P10275 whole entry, looked up): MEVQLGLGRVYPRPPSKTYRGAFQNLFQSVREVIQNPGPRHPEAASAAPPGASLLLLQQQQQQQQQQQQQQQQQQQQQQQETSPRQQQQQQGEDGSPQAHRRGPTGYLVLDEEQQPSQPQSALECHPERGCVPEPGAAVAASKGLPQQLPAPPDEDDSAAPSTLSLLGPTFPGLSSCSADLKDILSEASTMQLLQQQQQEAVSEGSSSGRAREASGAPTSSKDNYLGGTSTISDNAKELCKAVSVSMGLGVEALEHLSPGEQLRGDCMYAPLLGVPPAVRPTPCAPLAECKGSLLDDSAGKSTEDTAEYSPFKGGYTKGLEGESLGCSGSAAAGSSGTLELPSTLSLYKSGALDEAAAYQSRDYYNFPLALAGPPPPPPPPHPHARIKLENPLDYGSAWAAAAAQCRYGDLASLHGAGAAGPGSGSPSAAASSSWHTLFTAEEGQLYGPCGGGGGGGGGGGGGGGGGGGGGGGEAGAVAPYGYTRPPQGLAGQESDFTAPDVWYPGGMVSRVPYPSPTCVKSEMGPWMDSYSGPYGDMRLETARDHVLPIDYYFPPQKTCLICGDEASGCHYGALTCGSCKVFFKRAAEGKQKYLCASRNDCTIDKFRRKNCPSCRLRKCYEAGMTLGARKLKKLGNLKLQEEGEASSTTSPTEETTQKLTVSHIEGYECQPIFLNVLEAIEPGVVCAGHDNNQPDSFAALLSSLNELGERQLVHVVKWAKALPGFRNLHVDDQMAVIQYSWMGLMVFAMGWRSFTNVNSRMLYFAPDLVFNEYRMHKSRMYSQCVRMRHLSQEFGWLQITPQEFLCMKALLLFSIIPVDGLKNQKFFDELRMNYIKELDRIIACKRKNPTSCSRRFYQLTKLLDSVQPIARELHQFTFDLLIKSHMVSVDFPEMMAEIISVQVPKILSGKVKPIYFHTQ

In the case of `CCOP(=S)(OCC)SCCS(=O)(=O)CC`, the Potency entry in experiment [1], in [2], in experiment [3], in experiment [4], in [5] and in [6] was “inactive” throughout. Besides, the Potency result in [7], in experiment [8], in experiment [9], in experiment [10], in [11] and in [13] was “inactive” in each case. In [12], the call was inactive.
`Cc1cc(C(F)(C(F)(F)F)C(F)(F)F)ccc1NC(=O)c1cccc(I)c1C(=O)NC(C)(C)CS(C)(=O)=O`: the Potency entry in experiment [1], in experiment [2], in [3], in experiment [4], in [5] and in [14] was “inactive” each time. In addition, the Potency entry in experiment [15], in [7], in experiment [16], in [8], in experiment [11] and in experiment [13] was “inactive” in each case. The Potency was 13.8 µM (active) in experiment [6] and 19.4 µM (active) in experiment [9]. In experiment [12], the outcome was inactive.
`Clc1ccc(COC(Cn2ccnc2)c2ccc(Cl)cc2Cl)cc1` (centres undefined): the Potency result in experiment [1], in experiment [2], in [17], in experiment [4], in experiment [5] and in [6] was “inactive” each time. Besides, the Potency result in [7] is “inactive”. In addition, the Potency in experiment [14] was 36 µM (active) and 27.2 µM (active); in experiment [15], 45.3 µM (active) and 27.2 µM (active) and inactive; in [16], 13.3 µM (active); in experiment [8], 50.8 µM (active) and 60.9 µM (active) and inactive; in experiment [9] it was 57 µM (active) and 30.5 µM (active) and 11.9 µM (active); in experiment [10], 50.8 µM (active) and 27.2 µM (active) and 26.6 µM (active). In addition, the Potency in experiment [13] is 57 µM (active) and 68.3 µM (active). The compound was called inactive in [12].
As for `COc1cc(N)c(Cl)cc1C(=O)NC1CN2CCC1CC2` (centres undefined), the Potency entry in [1], in [2], in experiment [17], in experiment [4], in experiment [5] and in experiment [14] was “inactive” each time. The Potency entry in experiment [15], in experiment [6], in experiment [7], in experiment [16], in [8] and in [9] was “inactive” throughout. Moreover, the Potency entry in experiment [10] and in experiment [13] was “inactive” throughout. Also, the result in experiment [12] was inactive.
As for `C[C@]12CC[C@@H]3c4ccc(OC(=O)N(CCCl)CCCl)cc4CC[C@H]3[C@@H]1CC[C@@H]2O`, the Potency entry in experiment [1], in [2], in experiment [17], in experiment [4], in experiment [5] and in [14] was “inactive” throughout. The Potency entry in [15], in [6], in [18], in experiment [8], in experiment [9] and in experiment [10] was “inactive” each time. In addition, the Potency entry in experiment [13] is “inactive”. Besides, the Potency in experiment [7] is 0.266 µM (active). For the same compound, the call in experiment [12] was inactive.
For `S=C=Nc1cccc2ccccc12`, the Potency in experiment [1] is 30.3 µM (active); in experiment [3], 19.1 µM (active); in [14] it was 53.9 µM (active); in experiment [9] it was 60.5 µM (active); in experiment [10], 67.9 µM (active). Moreover, the Potency entry in experiment [2], in experiment [4], in experiment [5], in experiment [6], in [8] and in experiment [19] was “inactive” in each case. The Potency result in [11] is “inactive”. Also, in experiment [12], the result was inactive.
On to `ClC(Cl)=C(c1ccc(Cl)cc1)c1ccc(Cl)cc1`, for which the Potency entry in [1], in experiment [2], in experiment [3], in experiment [4], in experiment [14] and in experiment [15] was “inactive” throughout. Also, the Potency result in experiment [6], in [8], in [10] and in experiment [11] was “inactive” each time. Moreover, the call in [12] was inactive. In addition, the Potency in experiment [13] is 28 µM (active).
For `COP(=O)(OC)SCn1c(=O)oc2cc(Cl)cnc21`, the Potency entry in [1], in experiment [2], in experiment [3], in experiment [5], in [14] and in experiment [15] was “inactive” each time. Moreover, the Potency result in [6], in [19], in [10] and in experiment [11] was “inactive” in each case. Besides, the call in experiment [12] was inactive.
